Among the test systems are NCI-H23 lung; NCI-H226 lung; NCI-H322M lung; HOP-62 NSCLC; NCI-H460 lung; NCI-H522 lung; A549/ATCC NSCLC; 786-0 renal; COLO 205 colon; DU-145 prostate; K-562 leukemia; MALME-3M melanoma; MDA-MB-231 breast; RXF 393 renal; SF-268 CNS; SF-295 CNS; SF-539 CNS; UACC-257 melanoma; HCT-15 colon; M14 melanoma.
What all share (assay): NCI-60 one-dose screen, 48 h (100 = growth as untreated, 0 = no growth, -100 = all killed)
Holding throughout (conditions): 10 µM

About 83,000 compounds went through this panel and 20% of them were active in at least one assay; those are over-represented in the sample as a whole.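 96-well plates, one dose, 48 hours. Percent growth reported; active if below 10.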 Values without a mark were called inactive. Active and inactive are the calls of the source.

Consider `COc1ccc(C2=Nc3c(C)nn(-c4ccccc4)c3NC(c3ccc(Oc4ccnc5cc(Cl)ccc45)c(OC)c3)C2)cc1` (stereo not given), for which the growth is 77.8% in the experiment with NCI-H23 lung; 74.3% in the experiment with NCI-H226 lung; 95.1% with NCI-H322M lung; 113% in the experiment on HOP-62 NSCLC; 81.6% in the experiment with NCI-H460 lung; 62.1% in the experiment on NCI-H522 lung. In addition, the growth is 84% in the experiment on A549/ATCC NSCLC; 89.8% in the experiment on 786-0 renal; 83.6% with COLO 205 colon; 100% with DU-145 prostate; 62.2% in the experiment on K-562 leukemia; 95.6% in the experiment with MALME-3M melanoma. The growth in the experiment with MDA-MB-231 breast was 58%; with RXF 393 renal, 80.4%; with SF-268 CNS, 78.8%; in the experiment on SF-295 CNS, 93.1%; in the experiment on SF-539 CNS it was 92.2%; in the experiment with UACC-257 melanoma it was 98.3%. Moreover, the growth in the experiment on HCT-15 colon was 62.9%.

`COc1ccc(-c2nc(-c3nc4cc(Cl)c(Cl)cc4[nH]3)c3ccccn23)cc1`: the growth in the experiment on NCI-H23 lung is 67.5%; in the experiment on NCI-H226 lung, 44.5%; in the experiment on NCI-H322M lung it was 48.4%; in the experiment on HOP-62 NSCLC it was -11.7% (active); with NCI-H460 lung it was 41.5%; with NCI-H522 lung, 55.9%. Moreover, the growth with A549/ATCC NSCLC is 16.8%; with 786-0 renal, 0.945% (active); with COLO 205 colon it was 88.4%; with DU-145 prostate, 47.5%; in the experiment on K-562 leukemia, 59.8%; in the experiment with MALME-3M melanoma, 18%. Besides, the growth in the experiment on MDA-MB-231 breast is -18.3% (active); with RXF 393 renal, -39.4% (active); in the experiment with SF-268 CNS, 21%; in the experiment with SF-295 CNS, 13.9%; in the experiment with SF-539 CNS, 8.32% (active); in the experiment with UACC-257 melanoma, 63.6%. Moreover, the growth in the experiment on HCT-15 colon was 76.7%.

Regarding `O=C(Nc1cccc(-n2cc(-c3ccncc3)c(-c3ccc(O)c(Cl)c3)n2)c1)c1cc(C(F)(F)F)cc(C(F)(F)F)c1`, the growth is 57.5% with NCI-H23 lung; 75.9% in the experiment with NCI-H226 lung; 74.3% with NCI-H322M lung; 78.9% in the experiment with HOP-62 NSCLC; 21.5% in the experiment with NCI-H460 lung; 24.3% in the experiment with NCI-H522 lung. The growth in the experiment on A549/ATCC NSCLC was 33.7%; in the experiment with 786-0 renal, 71.4%; in the experiment with COLO 205 colon, 94.8%; with DU-145 prostate, 73.5%; in the experiment with K-562 leukemia, 35.9%; in the experiment with MALME-3M melanoma, 70.4%. Moreover, the growth with MDA-MB-231 breast was -45% (active); with RXF 393 renal, 33.5%; in the experiment on SF-268 CNS, 76.8%; with SF-295 CNS, 24.9%; with SF-539 CNS, 56.1%; in the experiment with UACC-257 melanoma, 66.9%. Also, the growth in the experiment on HCT-15 colon is 44.9%.

As for `O=[P@@]1(c2ccccc2)O[C@H](COCc2ccccc2)[C@@H](OCc2ccccc2)[C@H](OCc2ccccc2)[C@H]1O`, the growth is 64.4% in the experiment with NCI-H23 lung; 59% with NCI-H226 lung; 86.9% in the experiment with NCI-H322M lung; 7.83% (active) in the experiment on HOP-62 NSCLC; 74.7% with NCI-H460 lung; 42.2% with NCI-H522 lung. Also, the growth with A549/ATCC NSCLC was 83.3%; in the experiment with 786-0 renal, 65.3%; in the experiment on COLO 205 colon it was 118%; with DU-145 prostate, 90.6%; with K-562 leukemia, 93.9%; in the experiment with MALME-3M melanoma it was 109%. The growth in the experiment with MDA-MB-231 breast is 73.2%; in the experiment with RXF 393 renal it was 50%; with SF-268 CNS, 43.6%; in the experiment on SF-295 CNS it was -24.9% (active); with SF-539 CNS, 58.1%; in the experiment with UACC-257 melanoma, 88.4%. In addition, in the experiment with HCT-15 colon, the growth is 94.2%.

`COc1cc2cc3c(nc2cc1OC)CCN3Cc1ccc(NC(=O)c2ccc(Cl)c(C(F)(F)F)c2)cc1`: the growth was 99.7% with NCI-H23 lung; 71.2% with NCI-H226 lung; 84.9% with NCI-H322M lung; 105% in the experiment on HOP-62 NSCLC; 107% in the experiment on NCI-H460 lung; 86.6% in the experiment with NCI-H522 lung. Moreover, the growth with A549/ATCC NSCLC was 97%; in the experiment with 786-0 renal, 105%; with COLO 205 colon, 109%; with DU-145 prostate it was 117%; in the experiment with K-562 leukemia it was 94.7%; in the experiment with MALME-3M melanoma, 68.8%. Also, the growth is 85.4% in the experiment with MDA-MB-231 breast; 94.5% in the experiment with RXF 393 renal; 102% in the experiment on SF-268 CNS; 92.8% with SF-295 CNS; 81.1% with SF-539 CNS; 86.6% in the experiment with UACC-257 melanoma. Moreover, the growth with HCT-15 colon is 95.8%.

For `COc1cccc(-c2cc(-c3cccc(NS(C)(=O)=O)c3)nc(N)c2C#N)c1O`, the growth was 26.7% with NCI-H23 lung; 74.5% in the experiment on NCI-H226 lung; 34.6% in the experiment with NCI-H322M lung; 52.1% with HOP-62 NSCLC; 8.75% (active) in the experiment with NCI-H460 lung; 0.405% (active) with NCI-H522 lung. For the same molecule, the growth in the experiment with A549/ATCC NSCLC was 31%; with 786-0 renal it was 49.4%; in the experiment on COLO 205 colon, -6.05% (active); in the experiment on DU-145 prostate it was 15.1%; in the experiment on K-562 leukemia, 17.1%; with MALME-3M melanoma, -5.49% (active). Also, the growth in the experiment with MDA-MB-231 breast is 53.7%; in the experiment on RXF 393 renal, 29.3%; in the experiment with SF-268 CNS, 42.6%; in the experiment with SF-295 CNS, -1.4% (active); with SF-539 CNS it was 3.03% (active); in the experiment with UACC-257 melanoma it was 79.8%. Moreover, the results for the growth in the experiment with M14 melanoma and in the experiment on HCT-15 colon were 41.3% and 26.7%, respectively.

On to `Cc1ccc(S(=O)(=O)Oc2ccc3c4c(c(=O)oc3c2)CCCCC4)cc1`, for which the growth in the experiment on NCI-H23 lung is 62.9%; in the experiment on NCI-H226 lung, 55.9%; in the experiment on NCI-H322M lung it was 95.1%; in the experiment on HOP-62 NSCLC it was 81%; in the experiment on NCI-H460 lung, 37.2%; with NCI-H522 lung, 57.9%. Also, the growth in the experiment on A549/ATCC NSCLC was 40.9%; in the experiment with 786-0 renal, 66.6%; in the experiment with COLO 205 colon, 28.5%; in the experiment on DU-145 prostate, 87.8%; in the experiment on K-562 leukemia it was 36.7%; in the experiment with MALME-3M melanoma, 71.9%. The growth was 74.5% in the experiment on MDA-MB-231 breast; 68.6% in the experiment on RXF 393 renal; 77.2% in the experiment on SF-268 CNS; 48.7% in the experiment on SF-295 CNS; 39.8% in the experiment on SF-539 CNS; 32% with UACC-257 melanoma. The growth in the experiment on M14 melanoma is 71%; with HCT-15 colon, 41.3%.

On to `CCCCC(CCCCCC(CCCC)NCc1ccc2c(c1)OCO2)NCc1ccc2c(c1)OCO2` (stereo not given), for which the growth with NCI-H23 lung was -98.5% (active); with NCI-H226 lung, -77.9% (active); with NCI-H322M lung it was -91.6% (active); with HOP-62 NSCLC, -98.9% (active); in the experiment on NCI-H460 lung, -98.4% (active); in the experiment on NCI-H522 lung, -91.2% (active). Moreover, the growth in the experiment with A549/ATCC NSCLC was -99.2% (active); in the experiment with 786-0 renal it was -100% (active); with COLO 205 colon, -97.5% (active); with DU-145 prostate, -100% (active); in the experiment with K-562 leukemia, -72.3% (active); with MALME-3M melanoma it was -69.3% (active). The growth with MDA-MB-231 breast is -86% (active); with RXF 393 renal, -93.3% (active); in the experiment on SF-268 CNS, -96.8% (active); with SF-295 CNS, -79.7% (active); with SF-539 CNS, -100% (active); with UACC-257 melanoma, -86.9% (active). Also, the growth in the experiment with M14 melanoma was -100% (active); in the experiment with HCT-15 colon it was -88% (active).
